Source: PubChem BioAssay (NCATS)
Several values for one entry are separate records, joined by “and”; a condition that tells them apart may be missing. Equal values may be shown once. Records with an inconclusive call do not appear. A call without a number means that no potency is given here. Unmarked numbers belong to inactive results. Activity calls are given as the source filed them. The call rests on the fitted dose curve; in most records, active means well fitted curve in the direction sought with a large enough effect; inconclusive means small, poorly fitted or top-dose-only effect, or another doubt; inactive means no such curve, though single readings can be large; an effect the other way counts as inactive or inconclusive.

Key:
[1] = molecular target: Cellular tumor antigen p53 (Homo sapiens) (UniProt P04637); assay: Primary qHTS for small molecule compounds that upregulate eGFP-tagged delta133p53alpha (in N-terminal) cells. (AID 2060322); details: NCI-H358 eGFP-delta133p53alpha fluorescence, 24 h; activation: hits give high values; further: nearly all actives have a fitted effect of over 75% in size; further: potency means the concentration at half of the fitted maximal effect; on activation: series mostly up to about 56 µM
Chain of Cellular tumor antigen p53 (Homo sapiens) (P04637 whole entry, looked up): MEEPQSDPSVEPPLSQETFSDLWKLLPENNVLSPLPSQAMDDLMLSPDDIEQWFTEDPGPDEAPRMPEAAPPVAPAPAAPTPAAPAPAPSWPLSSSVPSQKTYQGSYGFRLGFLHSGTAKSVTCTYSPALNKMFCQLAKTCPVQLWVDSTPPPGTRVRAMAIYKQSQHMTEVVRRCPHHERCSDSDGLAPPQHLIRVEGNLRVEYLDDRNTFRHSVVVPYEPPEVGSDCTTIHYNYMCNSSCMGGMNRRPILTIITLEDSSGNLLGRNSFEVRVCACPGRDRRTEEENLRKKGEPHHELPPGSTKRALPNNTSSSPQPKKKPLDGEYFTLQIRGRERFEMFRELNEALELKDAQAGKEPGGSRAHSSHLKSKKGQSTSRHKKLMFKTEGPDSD
Method in brief: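 NCI-H358 cells pre-induced 24 h with 10 ng/ml doxycycline to express N-terminal eGFP-delta133p53alpha, then dosed 24 h at 37C without doxycycline; fixed, Hoechst-stained, GFP intensity by laser scanning cytometry, normalized to DMSO (0%) and 57.5 uM 5-azacytidine (100%).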

[2] = molecular target: Aldehyde dehydrogenase, mitochondrial (Homo sapiens) (UniProt P05091); assay: qHTS for Inhibitors of the Aldehyde Dehydrogenase Family (ALDH2) Primary screen (AID 2061308); further: nearly all actives have a fitted effect of over 55% in size
[3] = molecular target: Retinaldehyde dehydrogenase 3 (Homo sapiens) (UniProt P47895); assay: qHTS for Inhibitors of the Aldehyde Dehydrogenase Family (ALDH1A3) Validation screen (AID 2061312); further: nearly all actives have a fitted effect of over 45% in size
[4] = molecular target: Retinaldehyde dehydrogenase 3 (Homo sapiens) (UniProt P47895); assay: qHTS for Inhibitors of the Aldehyde Dehydrogenase Family (ALDH1A3) Primary screen (AID 2061315)

SMILES	activation [1]	Potency [2]	Potency [3]	Potency [4]	Potency [1]
On1ncc(C2CCNCC2)c1-c1cccc(-c2ccccc2)c1	-8.11%	inactive	inactive	inactive	
O=C(NCCN1CCC(n2c(=O)[nH]c3ccccc32)CC1)c1ccc2ccccc2c1	-1.43%	inactive	inactive	inactive	
COc1ccccc1N1CCN(CCCCNC(=O)c2ccc(-c3cscn3)cc2)CC1	4.3%	inactive	inactive	inactive	
COc1ccc(-c2nc(-c3ccc(-c4cccc(Cl)c4)o3)[nH]c2-c2ccc(OC)cc2)cc1	-3.82%	inactive	inactive	inactive	
CC(C)CCNc1ncccc1C(=O)N1CCN(Cc2ccccc2)CC1	-4.3%	inactive	inactive	inactive	
O=C(NC1CCN(CC(F)(F)F)CC1)c1ccc(-c2cccc(F)c2)nc1	-16.7%	inactive	inactive	inactive	
Nc1ncnc2c1c(-c1ccc(Oc3ccccc3)cc1)nn2[C@@H]1CCCNC1	20%	inactive	inactive	inactive	
CC(C)c1nnc(-c2ccc(-c3ccccc3)nc2)n1-c1cccc2nonc12	-5.73%	inactive	inactive	inactive	
NS(=O)(=O)c1ccc(N2N=C(c3ccccc3)CC2c2ccccc2)cc1 (stereo not drawn)	-18.6%	inactive	inactive	inactive	
O=C1CSc2ccccc2N1Cc1cccc(C(F)(F)F)c1	3.34%	inactive	inactive	inactive	
COc1ccc(NC(=O)c2ccc(-c3ccc(-c4nnc(C)o4)cc3C)cc2)cc1N1CCN(C)CC1	-6.21%	inactive	inactive	inactive	
CC(C)(C)c1cc(Br)cc([C@H](CC(=O)O)NC(=O)CNC(=O)c2cc(O)cc(NC3=NCC(O)CN3)c2)c1 (stereo partly drawn)	-5.25%	inactive	inactive	inactive	
CNC(=O)c1ccc2c(c1)CCO[C@H]2CCN1CCN(c2ccc(OC)cc2)CC1	-25.3%	inactive	inactive	inactive	
O=C(c1ccccn1)c1cnn2c(-c3ccncc3)ccnc12	-7.16%	inactive	inactive	inactive	
Cc1nc(C#Cc2ccnc(Cl)c2)c(C)n1-c1ccc(F)cc1	-12.9%	inactive	inactive	inactive	
Cc1oc2nc3c(c(NC(=O)CN4CCCC4=O)c2c1C)CCCC3	-3.82%	inactive	inactive	inactive	
CN(C)C(=O)NC1(c2ccccc2)CCN(CCC[C@]2(c3ccc(Cl)c(Cl)c3)CCCN(C(=O)c3ccccc3)C2)CC1	13.4%	inactive	inactive	inactive	
CCN1CCN(Cc2ccc(NC(=O)c3ccc(C)c(Oc4ncnc5[nH]c(C)cc45)c3)cc2C(F)(F)F)CC1		inactive	inactive	inactive	23.9 µM (active)
COc1ccc(C(=O)N(CCC(C)C)Cc2nc(C)c(C)n2Cc2ccccc2C)c(OC)c1	11.5%	inactive	inactive	inactive	

SMILES	activation [1]	Potency [2]	Potency [3]	Potency [4]	Potency [1]
Cn1c(CO)c(-c2ccccc2)c2cc([N+](=O)[O-])ccc21	-4.77%	inactive	inactive	inactive	
CC(Cc1cc2c(c(C(N)=O)c1)N(CCCO)CC2)NCCOc1ccccc1OCC(F)(F)F (stereo not drawn)	5.25%	inactive	inactive	inactive	
CC1(C)CC(NC(=O)C(=O)Nc2ccc(Cl)cc2)CC(C)(C)N1	8.11%	inactive	inactive	inactive	
CCC(C)c1ccc(NC(=O)Cn2cnc3c2c(=O)n(C)c(=O)n3C)cc1 (stereo not drawn)	11.5%	inactive	inactive	inactive	
CN(C)c1nc(Cc2ccc(NC(=O)c3ccc(C(F)(F)F)cc3)cc2)nc(N(C)C)c1CC(=O)O	-14.6% and -1.43%	inactive	inactive	inactive	
O=C(c1ccc(F)cc1)C1CCN(CCn2c(=O)nc3n(c2=O)CCCC3)CC1	-6.21%	inactive	inactive	inactive	
CCN[C@@H]1C[C@H](N)[C@@H](O[C@H]2OC(CN)=CC[C@H]2N)[C@H](O)[C@H]1O[C@H]1OC[C@](C)(O)[C@H](NC)[C@H]1O	10.5% and 9.67%	inactive	inactive	inactive	
O=C(c1cc2c(cc1F)OC(c1ccc(F)cc1)(c1ccc(Cl)cc1Cl)O2)N1CCOCC1 (stereo not drawn)	-4.3%	inactive	inactive	inactive	
CCCCOC(=O)NC(=O)C1c2ccccc2Oc2ccccc21	-11.5%	inactive	inactive	inactive	
CCOC(=O)Nc1cc(-c2ccc(C)c(NS(C)(=O)=O)c2)nn2c(C)nnc12	22.9%	inactive	inactive	inactive	
Cc1cc(NC(=O)NCCN2CCC(O)(Cc3ccccc3)CC2)c2ccccc2n1	3.34%	inactive	inactive	inactive	
OC1(CN2CCC(COc3noc4cccc(O[C@@H]5CCOC5)c34)CC2)CCOCC1	3.82%	inactive	inactive	inactive	
O=C(Nc1ccc2[nH]c(=O)oc2c1)C(=O)N1CCC(Cc2ccc(F)cc2)CC1	2.39%	inactive	inactive	inactive	
C[C@@H](O[C@H]1OCCN(Cc2nn(P(=O)(O)O)c(=O)[nH]2)[C@H]1c1ccc(F)cc1)c1cc(C(F)(F)F)cc(C(F)(F)F)c1	10%	inactive	inactive	inactive	
Cc1[nH]c2ccccc2c1CC(=O)N[C@@H](Cc1ccccc1)C(=O)N(C)c1ccccc1	22.9%	inactive	inactive	inactive	
O=c1[nH]cnc2c1ncn2[C@@H]1O[C@H](CO)[C@@H](O)[C@H]1O	-11.7% and 6.21%	inactive	inactive	inactive	
CCN(CC)C(=O)C(c1ccccc1)N1CCN(c2ccc(NC(=O)c3ccccc3-c3cccnc3)cc2F)CC1 (stereo not drawn)	-6.21%	inactive	inactive	inactive	
O=C(O)Cc1ccc2oc(-c3ccc(NC(=O)/C=C/c4ccc(Br)cc4)c(F)c3)nc2c1	25.8%	inactive	inactive	inactive	
Cc1ccc(Cl)cc1N(CC(=O)Nc1c(F)cccc1F)S(C)(=O)=O	0.955%	inactive	inactive	inactive	

SMILES	activation [1]	Potency [2]	Potency [3]	Potency [4]	Potency [1]
CC(=O)N(C)C1(c2ccccc2)CCN(CCC[C@]2(c3ccc(Cl)c(Cl)c3)CCCN(C(=O)c3ccccc3)C2)CC1	16.9%	inactive	inactive	inactive	
CNC(=O)c1ccccc1Nc1nc(Nc2ccc(N3CCNCC3)cc2)ncc1Cl		inactive	inactive	inactive	1.35 µM (active)
Cc1ccc(NC(=O)C(=O)NC2CC(C)(C)NC(C)(C)C2)cc1	-13.4%	inactive	inactive	inactive	
O=C(O)c1cccc(S(=O)(=O)N2CCc3ccccc3C2)c1	-7.64%	inactive	inactive	inactive	
O=C(Nc1ccc(CN2CCOCC2)cc1)c1ccc(-c2cccc(Cl)c2)o1	-8.59%	inactive	inactive	inactive	
CCC(=O)N1CCOc2c(cc(-c3ccc(OC)c(OC)c3)cc2OC[C@H]2CCCN(C)C2)C1	-0.477%	inactive	inactive	inactive	
Cn1c2ccc(NC(=O)c3ccccc3)cc2c(=O)n2nc(C(=O)O)cc12	8.59%	inactive	inactive	inactive	
C#CCN(Cc1cc2c(=O)n(C)c(CN3CCN(C)CC3)nc2cc1Cl)c1ccc(C(=O)NCc2cccnc2)cc1	0.955%	inactive	inactive	inactive	
Cn1c(=O)cc(N2CCCC(N)C2)n(Cc2ccccc2C#N)c1=O (stereo not drawn)	0%	inactive	inactive	inactive	
Cc1occc1C(=O)n1ccnc1	1.43%	inactive	inactive	inactive	
CCC1C(=O)N(C)c2cnc(Nc3ccc(C(=O)NC4CCC(N5CCN(CC6CC6)CC5)CC4)cc3OC)nc2N1C(C)C (stereo not drawn)	37.2%	inactive	inactive	inactive	
COc1cc(-n2cnc3cc(-c4ccc(Cl)cc4)sc3c2=O)ccc1OCCN1CCCC1	18.1%	inactive	inactive	inactive	
CCOc1ccc(CCNC(=O)c2cc3sc(Cl)cc3n2C)cc1OCC	-10.5%	inactive	inactive	inactive	
O=[N+]([O-])c1cn2c(n1)OC[C@@H](OCc1ccc(-c3ccc(OC(F)(F)F)cc3)nc1)C2	-3.34%	inactive	inactive	inactive	
CCCC1(c2ccccc2)NC(=O)N(CC(=O)N(C)Cc2c(F)cccc2Cl)C1=O (stereo not drawn)	4.3%	inactive	inactive	inactive	
CO[C@@H]1[C@@H](O[C@H]2O[C@@H](C)[C@H](O[C@@H]3C[C@](C)(O)[C@H](O)[C@@H](C)O3)[C@@H](N(C)C)[C@@H]2O)[C@@H](CC=O)C[C@@H](C)[C@@H](O[C@H]2CC[C@H](N(C)C)[C@H](C)O2)/C=C/C=C/C[C@@H](C)OC(=O)C[C@H]1O	-1.43%	inactive	inactive	inactive	
NC(=O)CCCSc1nc(N)nc(-c2c(Cl)cc3c4c(cccc24)COC3)n1	-8.59%	inactive	inactive	inactive	
N[C@@H](CC(=O)Nc1ccc(Oc2cc(F)c(F)cc2Br)cc1)C(=O)O	-8.11%	inactive	inactive	inactive	
CN[C@H](CNC(=O)N1CCC[C@@H]([C@@H](OCCNC(=O)OC)c2cccc(Cl)c2)C1)C[C@H]1CCCOC1	11.5%	inactive	inactive	inactive	
